Bioassay records: PubChem, National Center for Advancing Translational Sciences (NCATS)
In the library only some 17% were active in any assay of this set; here they are far more common.
ClpP mod: qHTS Assay for Activators of ClpP | Potency, µM (series often up to 57.5 µM), for inactives: top-dose activity change, negative = active | purified B. subtilis ClpP, FRET peptide cleavage, 20 min | ATP-dependent Clp protease proteolytic subunit (Bacillus subtilis (strain 168)), P80244 | actives 1.9% (n = 340,000); active = well fitted falling curve with a large enough effect; inconclusive = small, poorly fitted or top-dose-only effect; inactive = no such curve, though single readings can be large or run the other way; also: the source files actives as falling curves though it sought activators and does not explain the sign; nearly all actives have a fitted effect of over 65% in size
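FRET quenching reversal measured ClpP activation: 10 microg/mL B. subtilis ClpP at pH 8 with the FRET-FV decapeptide, read at 430 nm after 320 nm excitation. The 20-min minus 0-min signal was scaled between DMSO/no-enzyme wells and ADEP (5.8 microM final).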
DT40 TDP1 CPT: DT40-hTDP1 cell growth loss with CPT; chicken DT40 Tdp1-/-;hTDP1 cells + 20 nM CPT, ATP luminescence, 48 h; Potency, µM (doses to about 46.2 µM), for the others: top-dose activity change, negative = growth inhibition, most hits filed as inhibitors; actives 12% (n = 420,000); AID 686979; also: % is scaled to controls: 0 for no effect and ±100 for the full control effect; nearly all actives have a fitted effect of over 55% in size
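Chicken DT40 Tdp1-/- cells stably complemented with human TDP1 were seeded at 400 cells/well in medium containing 20 nM camptothecin, exposed to pin-transferred compounds, and grown at 37 °C for at least 48 hr. Viability was read as ATP luminescence.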
TDP1 cell noCPT: qHTS for Inhibitors of human tyrosyl-DNA phosphodiesterase 1 (TDP1): qHTS in cells in absence of CPT. DT40 Tdp1-/- hTDP1 cells, no CPT, ATP luminescence, 48 h. Potency, µM (titrated, usually from 46.2 µM), for inactives: at the highest dose activity change, negative = growth inhibition, actives largely listed as inhibitors. actives 15% (n = 420,000). AID 686978, 2013; also: % is scaled to controls: 0 for no effect and ±100 for the full control effect; nearly all actives have a fitted effect of over 55% in size
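Camptothecin absent (DMSO only). Human TDP1-complemented DT40 knockout cells, 400 cells/well, 37 °C for minimum 48 hr; ATP measured via CellTiter-Glo, 30 min dark incubation, luminescence.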
TDP1 block: TDP1 (human) enzyme inhibition; Q9NUW8; recombinant TDP1, AlphaScreen DNA substrate cleavage; Potency, µM (highest dose often 130 µM), inactives show at the highest dose activity change, negative = inhibition, usual class: inhibitors; actives 0.28% (n = 350,000); AID 485290; also: % is scaled to controls: 0 for no effect and ±100 for the full control effect; nearly all actives have a fitted effect of over 40% in size
Target sequence (Q9NUW8 whole entry, looked up): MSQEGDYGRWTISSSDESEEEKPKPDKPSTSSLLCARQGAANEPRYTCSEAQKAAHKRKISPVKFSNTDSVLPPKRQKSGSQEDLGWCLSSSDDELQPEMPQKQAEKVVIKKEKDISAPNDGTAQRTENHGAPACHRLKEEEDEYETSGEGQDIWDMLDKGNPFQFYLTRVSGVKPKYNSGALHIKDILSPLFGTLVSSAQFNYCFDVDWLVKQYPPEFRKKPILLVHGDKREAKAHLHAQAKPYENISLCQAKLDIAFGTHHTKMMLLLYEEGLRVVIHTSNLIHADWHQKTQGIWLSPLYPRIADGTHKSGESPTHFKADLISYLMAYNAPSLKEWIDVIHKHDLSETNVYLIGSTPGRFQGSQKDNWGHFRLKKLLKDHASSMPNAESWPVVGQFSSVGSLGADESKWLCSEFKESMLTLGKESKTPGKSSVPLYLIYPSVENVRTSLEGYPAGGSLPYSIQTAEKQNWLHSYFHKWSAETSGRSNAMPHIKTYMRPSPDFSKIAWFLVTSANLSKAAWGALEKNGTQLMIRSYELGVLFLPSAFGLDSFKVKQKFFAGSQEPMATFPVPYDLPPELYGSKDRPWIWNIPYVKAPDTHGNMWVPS
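E. coli-derived human Tdp1, 1 nM final. Cpd preinc 15 min RT; substrate 15 nM final, 5 min RT; AS bead mix 10 ug/ml final, 10 min RT. Signal loss = tyrosine-FITC cleavage. No-enzyme wells = max signal.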
Starred values were filed as active, the others as inactive; ? = inconclusive; . = not tested or not shown; [ ] = another dose, or the depositor's remark. Unless noted, calls follow the shape of the dose curve; as a rule, active = well fitted curve in the direction sought with a large enough effect; inconclusive = small, poorly fitted or top-dose-only effect, or another doubt; inactive = no such curve, though single readings can be large; an effect the other way counts as inactive or inconclusive. Potency is read from the fitted curve at half-maximal effect.

SMILES | ClpP mod | DT40 TDP1 CPT | TDP1 cell noCPT | TDP1 block
CCOC(=O)c1ccc(N2C=C(C(=O)OC)C(c3ccc(OC)c(O)c3)C(C(=O)OC)=C2)cc1 | -11.4% | ? | -13.2% | .
COc1cc(NC(=O)c2ccc(S(=O)(=O)N(C)C)cc2)cc(OC)c1OC | 0.3% | -12.4% | -12.7% | 6.3%
COc1cccc(NC(=O)CN2CCN(S(=O)(=O)c3ccc(C(C)C)cc3)CC2)c1 | 0.7% | ? | ? | 3.3%
CSc1nsc(SCC(=O)NCc2ccc(C)cc2)n1 | 0.7% | -10.7% | -29.9% | .
Fc1ccc(Oc2nc(-c3ccccn3)nc3ccccc23)cc1 | . | 4.61µM* | 5.8µM* | 5.7%
O=c1[nH]c2cc3ccccc3cc2nc1C(F)(F)F | -2.0% | -10.7% | -1.0% | -3.4%
COc1ccc(C)cc1NS(=O)(=O)c1ccc2c3c(cccc13)C(=O)N2 | 0.7% | 4.11µM* | ? | 1.3%[12.3 µM]
Cc1ccc(NC(=O)Cn2ccn(-c3ccccc3)c(=O)c2=O)cc1 | -7.8% | -4.2% | -0.3% | 0.0%
Cc1c(Nc2cc(Cl)c3nonc3c2[N+](=O)[O-])c(=O)n(-c2ccccc2)n1C | . | 1.3µM* | 2.06µM* | -1.2%
COc1ccc(OC)c(C2=NS(=O)(=O)N(C)C(C(=O)Nc3ccc(F)cc3F)=C2)c1 | 1.0% | 16.4µM* | 7.31µM* | 5.0%
c1ccc(C(c2nnnn2Cc2ccco2)N2CCN(c3nc4ccccc4s3)CC2)cc1 (stereo unspecified) | -1.7% | ? | 14.6µM* | -1.7%
CN(C(=O)COC(=O)c1ccc2ccccc2n1)c1ccccc1 | 10µM* | -4.3% | -7.2% | 0.1%
COc1ccc(-c2csc(NC(=O)C3CC(=O)N(Cc4ccco4)C3)n2)cc1 (stereo unspecified) | . | ? | 20.6µM* | 0.0%
c1ccc(-c2nc3c(ccc4ccccc43)[nH]2)nc1 | 28.2µM* | ? | 23.1µM* | 7.5%
COc1ccc(/C=C2\CN(Cc3ccccc3)C/C(=C\c3ccc(OC)c(O)c3)C2=O)cc1O | 4.5% | 5.17µM* | 2.06µM* | 0.0%
Cc1[nH]n(-c2ccc(Cl)cc2)c(=O)c1/C=N/c1nnc(-c2ccccc2)s1 | -13.0% | ? | 16.4µM* | 5.7%
COc1cccc(CN2CCC2(C)C(=O)Nc2ccc3c(c2)OCO3)c1F (stereo unspecified) | 1.2% | 23.1µM* | ? | .
COc1ccc(CCn2c(C)cc3c(c2=O)C(c2ccc4c(c2)OCO4)C(C#N)=C(N)O3)cc1OC (stereo unspecified) | 1.5% | 13µM* | 20.6µM* | 4.4%
COc1ccc(-c2cc3c(=O)n(CC(=O)Nc4cc(C)ccc4C)ccn3n2)cc1 | -12.0% | 0.4% | -5.8% | -3.8%
COc1ccc(-c2csc(NC(=O)C3CSC4(C)CCC(=O)N34)n2)c(OC)c1 (stereo unspecified) | 0.4% | ? | 23.1µM* | -9.0%[0.505 µM]
O=C(c1ccccc1-c1nc(-c2ccc(F)cc2)no1)N1CCCC1 | -1.1% | ? | 23.1µM* | -3.0%
Cc1[nH]n(-c2ccccc2)c(=O)c1/C=N/NC(=O)c1ccc(O)cc1O | 4.6% | ? | 20.6µM* | .
C[C@H](NC(=O)c1ccccc1)C(=O)Nc1nc(-c2ccccn2)cs1 | . | 25.9µM* | ? | 5.0%
CC(C#N)Sc1ccc(S(=O)(=O)N2CCCC2)cn1 (stereo unspecified) | -0.9% | 1.4% | 0.0% | 1.3%
CC(C)Cn1nc(NC(=O)c2ccco2)c2cc3ccccc3nc21 | . | 14.6µM* | 13µM* | 8.2%
SMILES | ClpP mod | DT40 TDP1 CPT | TDP1 cell noCPT | TDP1 block
Cc1cccc(C(=O)NC(C(=O)Nc2nc(-c3ccccn3)cs2)C(C)C)c1 (stereo unspecified) | -1.9% | 13µM* | 11.6µM* | 2.5%
CCNC(=S)N1CCN(c2nc(-c3cccc(OC)c3)cs2)CC1 | -4.9% | 10.3µM* | 14.6µM* | .
C[C@H](NC(=O)c1nc[nH]c1C(=O)NCCCCCNC(=O)OC(C)(C)C)c1ccccc1 | 0.7% | 14.6µM* | 16.4µM* | 0.7%
CCOc1ccc(/C=C/c2nc3ccccc3n2S(=O)(=O)c2ccc(Br)cc2)cc1 | ? | ? | ? | 0.0%
CCOC(=O)C=Nc1c(N)n(C)c(=O)n(C)c1=O | 198.2% | -0.3% | 2.2% | 0.6%
O=C(CN1CCCCC1)Nc1cc(Cl)ccc1Cl | -0.4% | ? | -20.5% | -2.6%
COc1ccccc1CNC(=O)C(NC(=O)c1ccccc1C)C(C)C (stereo unspecified) | . | 9.9% | -4.6% | 4.7%
C[C@H]1CN([C@@H](C)CO)C(=O)c2cc(Br)cnc2O[C@@H]1CN(C)S(C)(=O)=O | -2.9% | 7.1% | ? | .
CSCCC(NS(=O)(=O)c1ccc2c(c1)oc(=O)n2C)C(=O)N1CCN(c2ccc(F)cc2)CC1 (stereo unspecified) | 0.9% | -6.5% | ? | -0.9%
CCOc1ccccc1CN1CCCC(c2nc(C)ncc2-c2ccc(F)cc2)C1 (stereo unspecified) | . | ? | 18.4µM* | .
O=c1[nH]c(N/N=C\c2ccc(F)cc2)nc2ccccc12 | . | ? | ? | -2.4%
CCCSc1nc2cc(OC)c(OC)cc2c(=N)n1CCCN1CCOCC1 | 2.9% | 16.4µM* | 23.1µM* | 5.9%
COc1ccc(-c2csc(N(CCc3ccccc3)C(=O)COc3ccccc3)n2)cc1 | -3.2% | ? | ? | 2.0%
O=C(NCc1cccnc1)/C(=C/c1ccc(Cl)cc1)NC(=O)c1ccccc1 | 3.0% | 23.1µM* | -24.2% | 8.2%
Cc1ccccc1S(=O)(=O)N1CCN(c2nc(-c3cccs3)nc3ccccc23)CC1 | -9.8% | ? | ? | 1.5%
COc1ccc(N(CC(=O)NCCc2ccccc2)S(=O)(=O)c2ccccc2)c(OC)c1 | 0.8% | 20.6µM* | 20.6µM* | 7.1%
Cc1cccc(N2CC(c3nc4ccccc4n3CCC3CCCCC3)CC2=O)c1 (stereo unspecified) | 0.2% | ? | 18.4µM* | 5.7%
Cc1ccccc1-c1nc(C(N)=O)c2c(n1)n(-c1ccc3c(c1)OCO3)c(=O)n2C | 12.1% | ? | ? | 1.2%
C[C@@H]1O[C@H](O[C@@H]2[C@H](C)O[C@H](O[C@@H]3[C@H](C)O[C@H](O[C@H]4CC[C@]5(C)[C@@H](CC[C@@H]6[C@H]5C[C@@H](O)[C@]5(C)[C@@H](C7=CC(=O)OC7)CC[C@]65O)C4)C[C@@H]3O)C[C@@H]2O)C[C@H](O)[C@@H]1O | . | . | . | 4.8%[56.1 µM]
CC(C)c1ccc(/C=N/NC(=O)c2nnn(-c3nonc3N)c2CN2CCOCC2)cc1 | 0.1% | -23.5% | ? | 0.7%
CCOc1nc(Nc2ccc(OC)cc2OC)nc(OCC)n1 | -2.1% | -22.5% | 16.4µM* | 2.1%
Cc1cc(C)c(NC(=O)c2c(C)oc3c2C2=NCCN2C=N3)c(C)c1 | -1.1% | 16.4µM* | 16.4µM* | 0.6%
C=C[C@]1(C)C=C2CC[C@H]3[C@@](C)(CCC[C@@]3(C)C(=O)O)[C@@H]2CC1 | -0.2% | -23.6% | -10.9% | 0.0%
O=C(CN1C(=O)C2(SCC(=O)N2c2ccc(F)cc2)c2ccccc21)NC1CCCCC1 (stereo unspecified) | -1.3% | -23.4% | -21.2% | -1.1%
Cc1oc(-c2ccc(Cl)cc2)nc1CN1CCCC(C(=O)NC2CC2)C1 (stereo unspecified) | -0.1% | 16.4µM* | 10.3µM* | 1.8%
COc1ccccc1-c1sc2ccccc2c1-c1ccc(OCCN2CCOCC2)cc1 | -24.1% | ? | 13µM* | 5.6%[56.1 µM]
